The values below come from PubChem BioAssay.

Values joined by “and” are separate entries in the source; they are usually repeats but may differ in a detail not shown here. Equal entries are not always repeated. Inconclusive results are not listed. More than one record can exist for a structure, and the calls need not agree. Active and inactive are the calls of the source. Unless noted, the limit is not given here; nearly all actives have AC50 up to about 26 µM.

The nature of assay [1]: kinase inhibitors against Plasmodium liver-stage infection, cell-based, known kinase inhibitor set, luminescence, hepatoma host viability (AID 624392; call rule not given here;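 also: infected cells incubated roughly two days before readout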). To be noted: Plasmodium liver stage in hepatoma cells, luciferase luminescence, concentration not given here; liver cell % of control: measured here: host liver cell viability; parasite % of control: stronger effect = lower value.
Assay [2] is described as follows: growth inhibition of DIPG glioma cells, dose response, cell-based, SU-DIPG-XVII, MIPE5.0, CellTiter-Glo, qHTS (AID 1347060).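 As to AC50: cells exposed to compound for 48 hours before viability readout.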 Conditions: SU-DIPG-XVII viability, CellTiter-Glo ATP luminescence. A general note: ATP-based viability assays read luminescence as a measure of living cells.
A short description of assay [3]: viability loss in pontine glioma line – cell-based, SU-DIPG-XXV, MIPE5.0, CellTiter-Glo, qHTS, dose response (AID 1347065).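 Also: cells exposed to compound for 48 hours before ATP readout.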 Conditions: CellTiter-Glo ATP luminescence.
A short description of assay [4]: JHH-DIPG-1 glioma cell viability, MIPE5.0 library, CellTiter-Glo luminescence, qHTS (AID 1347067).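 Also: cells exposed to compound for 48 hours before readout.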 Conditions: JHH-DIPG-1 glioma viability, CellTiter-Glo ATP luminescence.
Assay [5] can be described thus: SU-DIPG-XXV glioma cell viability, MIPE5.0 library, qHTS (AID 1347068; cut-off not given, nearly all actives have IC50 up to about 30 µM;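 as to IC50: cells exposed to compound for 48 hours before viability readout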). (qHTS replaces the single test concentration by a dilution series.)
The nature of assay [6]: sensitizers of A549 cells to miR-34 induction, primary screen, imaging, A549 dox-inducible miR-34, nuclei and caspase counts (AID 1347080;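 active = compounds whose cell count with miR-34 switched on is under 0.7 times the count with it off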). To be noted: A549 miR-34 inducible, Hoechst nuclei count, 48 h.
Assay [7] is described as follows: modifiers of HSF1 nuclear foci, imaging, Selleck Cancer Library (AID 1347162; in the data active = plate-normalised HSF1 focus index below about 0.46). To be noted: human cells, at 10 µM; SSMD: measured here: HSF1 foci SSMD mean; cell count: measured here: cell number; plate-normalised HSF1 focus index: stronger effect = lower value.
Assay [8] can be described thus: survival rescue of mitochondrial mutant cells in low glucose, primary screen, MELAS cybrids, Rieske KO mouse fibroblasts, CellTiter-Glo (AID 1508586;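 active = mean z-score across replicates of 1.96 or higher in either the MELAS or the Rieske mutant cell line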;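 also: z relative to plate mean and SD of compound and empty wells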).
The nature of assay [9]: ovarian cancer cell viability with rucaparib, profiling panel, oncology-focused library, rucaparib conditional (AID 1508598;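 active = normalized viability below 100% at a tested concentration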). Conditions: patient-derived ovarian cancer cells, CellTiter-Glo viability, 144 h, stronger effect = lower value.

For orientation: AC50 means the midpoint of the concentration-response curve, whichever way the signal moves. One may read the IC50 as the concentration that gives 50% inhibition. One may read the viability as a read-out of living cells in per cent, often relative to untreated cells. For `O=C(Nc1cccc(Cl)c1)Nc1ncc(CCNc2ncnc3ccsc23)s1`, the liver cell % of control in assay [1] was 68.4% and 82.5% and 102%. In assay [1], the parasite % of control is 0.394% (inactive) and 0.318% (inactive) and 0.473% (active). Besides, the AC50 in [2] is 16.6 nM (active); in [3], 525 nM (active); in assay [4], 16600 nM (active). In addition, in [5], the IC50 is 11800 nM (active). The fold change in assay [6] (stronger effect = lower value, cell number ratio, induced over uninduced) was 1.06 (inactive); in assay [6] (measured here: relative caspase fold change +Dox/-Dox), 1.09. Also, the cell count in assay [6] (measured here: total cells with miR-34 induction, stronger effect = lower value) stood at 2320; in assay [6] (measured here: total cells without miR-34 induction) it was 2200; in assay [7], 7300. In assay [7], this molecule had an SSMD of 1.43. The plate-normalised HSF1 focus index in [7] was 1.08 (inactive). The z-score in assay [8] (MELAS cybrid survival, CellTiter-Glo 48 h, stronger effect = higher value) was -0.144 (inactive); in assay [8] (Rieske KO mouse fibroblast survival, CellTiter-Glo 72 h) it was -1.82. Further, the viability is 108% (inactive) in assay [9] (at 0.000305 µM, OCI-C5x cells, with rucaparib 10 µM, 100% = cells with rucaparib alone); 107% (inactive) in [9] (at 0.000305 µM, OCI-C5x cells, without rucaparib); 122% (inactive) in assay [9] (at 0.000305 µM, OCI-P5x cells, with rucaparib 20 µM, 100% = cells with rucaparib alone); 122% (inactive) in [9] (at 0.000305 µM, OCI-P5x cells, without rucaparib); 98.1% (active) in [9] (at 0.00122 µM, OCI-C5x cells, with rucaparib 10 µM, 100% = cells with rucaparib alone); 97.4% (active) in [9] (at 0.00122 µM, OCI-C5x cells, without rucaparib). Besides, the viability in [9] (at 0.00122 µM, OCI-P5x cells, with rucaparib 20 µM, 100% = cells with rucaparib alone) was 115% (inactive); in [9] (at 0.00122 µM, OCI-P5x cells, without rucaparib), 94.7% (active); in [9] (at 0.00488 µM, OCI-C5x cells, with rucaparib 10 µM, 100% = cells with rucaparib alone), 95.1% (active); in assay [9] (at 0.00488 µM, OCI-C5x cells, without rucaparib), 96.5% (active); in assay [9] (at 0.00488 µM, OCI-P5x cells, with rucaparib 20 µM, 100% = cells with rucaparib alone), 112% (inactive); in [9] (at 0.00488 µM, OCI-P5x cells, without rucaparib), 91.7% (active). Moreover, the viability in [9] (at 0.0195 µM, OCI-C5x cells, with rucaparib 10 µM, 100% = cells with rucaparib alone) was 112% (inactive); in [9] (at 0.0195 µM, OCI-C5x cells, without rucaparib), 109% (inactive); in assay [9] (at 0.0195 µM, OCI-P5x cells, with rucaparib 20 µM, 100% = cells with rucaparib alone), 99.4% (active); in [9] (at 0.0195 µM, OCI-P5x cells, without rucaparib) it was 85.1% (active); in assay [9] (at 0.0781 µM, OCI-C5x cells, with rucaparib 10 µM, 100% = cells with rucaparib alone) it was 91.8% (active); in assay [9] (at 0.0781 µM, OCI-C5x cells, without rucaparib), 109% (inactive). Besides, the viability was 99.1% (active) in [9] (at 0.0781 µM, OCI-P5x cells, with rucaparib 20 µM, 100% = cells with rucaparib alone); 85.1% (active) in [9] (at 0.0781 µM, OCI-P5x cells, without rucaparib); 91.9% (active) in [9] (at 0.313 µM, OCI-C5x cells, with rucaparib 10 µM, 100% = cells with rucaparib alone); 103% (inactive) in assay [9] (at 0.313 µM, OCI-C5x cells, without rucaparib); 96.5% (active) in assay [9] (at 0.313 µM, OCI-P5x cells, with rucaparib 20 µM, 100% = cells with rucaparib alone); 81.4% (active) in [9] (at 0.313 µM, OCI-P5x cells, without rucaparib). In addition, the viability in assay [9] (at 1.25 µM, OCI-C5x cells, with rucaparib 10 µM, 100% = cells with rucaparib alone) is 94.3% (active); in [9] (at 1.25 µM, OCI-C5x cells, without rucaparib), 108% (inactive); in [9] (at 1.25 µM, OCI-P5x cells, with rucaparib 20 µM, 100% = cells with rucaparib alone) it was 97.9% (active); in [9] (at 1.25 µM, OCI-P5x cells, without rucaparib), 88.4% (active); in [9] (at 5 µM, OCI-C5x cells, with rucaparib 10 µM, 100% = cells with rucaparib alone), 170% (inactive); in assay [9] (at 5 µM, OCI-C5x cells, without rucaparib), 150% (inactive). In addition, the viability in assay [9] (at 5 µM, OCI-P5x cells, with rucaparib 20 µM, 100% = cells with rucaparib alone) was 51.5% (active); in [9] (at 5 µM, OCI-P5x cells, without rucaparib) it was 61.4% (active).

With `CCN(CC)CCCC[C@H](NC(=O)[C@H](CC(C)C)NC(=O)[C@H](C)NC(=O)[C@H](Cc1ccccc1)NC(=O)c1ccc(C(C)(C)C)cc1)C(=O)N[C@@H](CO)C(=O)OC`, the result in [2], in assay [3], in assay [4] and in assay [5] was inactive.

In the case of `C=CC(=O)N1CCC[C@H](n2c(=O)n(-c3ccc(Oc4ccccc4)cc3)c3c(N)ncnc32)C1`, the AC50 in assay [2] was 590 nM (active); in assay [3] it was 7420 nM (active); in [4] it was 742 nM (active). Moreover, the molecule was called inactive in assay [5].

Regarding `CN1CCN(C(=O)[C@H]2[C@@H](C(=O)O)[C@H]3CC[C@@H]2O3)CC1`, the outcome in assay [2], in assay [3], in [4] and in assay [5] was inactive.

Turning to `Cn1cc(-c2c[nH]c3ncnc(N4CCOCC4)c23)cn1`, the result in [2], in assay [3], in assay [4] and in assay [5] was inactive.

With `CCO[C@@H]1OC(=O)C[C@@H]1NC(=O)[C@@H]1CCCN2C(=O)CC[C@H](NC(=O)c3nccc4ccccc34)C(=O)N12`, the result in assay [2], in [3], in assay [4] and in assay [5] was inactive.

For the molecule `O=C1OC2(CCC(C(=O)Nc3ccn(-c4ccccc4F)n3)CC2)c2cnccc21` (configuration not stated), the result in assay [2], in [3], in assay [4] and in assay [5] was inactive.

On to `Nc1cc(COc2c(Cl)cc(C[C@H](N)C(=O)O)cc2Cl)c2oc(-c3ccccc3)nc2c1`, for which the result in [2], in [3], in [4] and in assay [5] was inactive.

As for `Cc1cc(Nc2cc(N)ncn2)c(=O)n2c1C(=O)NC21CCCCC1`, the call in assay [2], in assay [3], in assay [4] and in assay [5] was inactive.

Turning to `CC(C)C[C@@H]1NC(=O)[C@@H](C(C)C)NC(=O)[C@@H]2CCCN2C(=O)[C@@H](CC(=O)O)NC(=O)[C@@H](Cc2c[nH]c3ccccc23)NC1=O`, the molecule was called inactive in [2], in assay [3], in assay [4] and in assay [5].

Regarding `COc1cc2c(cc1OC)CN(CCc1ccc(-n3nnc(-c4cc(OC)c(OC)cc4NC(=O)c4cc(=O)c5ccccc5o4)n3)cc1)CC2`, the call in [2], in [3], in [4] and in assay [5] was inactive.
